From ChEMBL document CHEMBL1157539, “Thousands of chemical starting points for antimalarial lead identification” (Nature, 2010)
Whole data set: some 13,000 compounds, median “IFI” near 4, cut for the highest 2% near 17. The sample holds the highest values, similar compounds and a random draw of the others, so the mix is not that of the screen.

Test: GSK_TCMDC: Inhibition Frequency Index (IFI). The number of non-kinase HTS assays where a compound showed > 50 % inhibition, expressed as a percentage of the number of such assays in which the compound was tested
Assay type: functional

| Compound | IFI [%] |
| --- | --- |
| CCCCN1CCN(c2cc(NS(=O)(=O)c3cccc(C(=O)Nc4ccc(C(F)(F)F)cc4)c3)ccc2OC)CC1 | 3.55 |
| O=C(NCCOc1ccccc1)[C@H](Cc1ccccc1)Nc1ccnc(NCC2CCCCC2)n1 | 20 |
| N#Cc1ccc(CNCCCCCCNCc2ccc(C#N)c3ccccc23)c2ccccc12 | 7.04 |
| COc1ccc2c(NN=Cc3ccccc3F)ccnc2c1 | 3.52 |
| Cc1[nH]c(C)c(-c2ccc(-c3ccc(Cl)cc3)nc2)c(=O)c1Cl | 0.92 |
| Cc1ccc(C(O)CNc2ccnc(Nc3cccc(-c4csc(C)n4)c3)n2)cc1 (stereo not given) | 8.74 |
| CC(=O)Nc1ccc(Cl)c(Cl)c1 | 0 |
| CC(CCCC(=O)Nc1ccc(CC(C)NCCc2cccc(Cl)c2)cc1)NCCc1cccc(Cl)c1 (stereo not given) | 11.9 |
| COc1ccccc1CCCN1C(=O)C(c2ccccc2)(c2ccccc2)N=C1N | 22.3 |
| COc1ccc(O)c(C(=O)c2cc(C(=O)NC3CCCCC3)c(=O)n(C3CCCCC3)c2)c1 | 10.8 |
| O=C(Nc1ccc2ccccc2c1)c1ccc(CN2CCC(Cc3ccccc3)CC2)cc1 | 6.21 |
| O=S(=O)(Nc1cc2c(cc1OCCCN1CCCCC1)CCNCC2)c1ccc(-c2ccc(Cl)cc2)cc1 | 11.9 |
| CC(Cc1ccc(NC(=O)COc2ccc(CC(C)NCCc3cccc(Cl)c3)cc2)cc1)NCCc1cccc(Cl)c1 (stereo not given) | 32.4 |
| CC1(C)NC(N)=NC(=N)N1OCc1cccs1 | 1.43 |
| CC(=O)Nc1ccc(CN2CCC(NC(=O)c3ccc(-c4cccc(C(F)(F)F)c4)s3)CC2)cc1 | 10.3 |
| CN(C)CC(O)COc1ccc(Nc2ncc([N+](=O)[O-])c(Nc3ccccc3O)n2)cc1 (stereo not given) | 6.21 |
| CN(C)c1ccc(-c2ccc(C(=O)NC3CCN(Cc4cccc(C(F)(F)F)c4)CC3)s2)cc1 | 11.1 |
| Cc1cc(Nc2ccc(O)cc2)nc2cc(O)ccc12 | 3.85 |
| COc1ccc(CCCCN2C(=O)C(c3ccccc3)(c3ccccc3)N=C2N)cc1 | 7.69 |
| CCCCOc1c(CCNCCCCNCCc2cc(OC)c3ccccc3c2OCCCC)cc(OC)c2ccccc12 | 15 |
| COc1c(C2CCN(CCN3CCC(CNC(=O)c4ccc(-c5ccc(C#N)cc5)cc4)CC3)CC2)ccc2c1CCCC2 | 16.2 |
| Cc1ccc(Nc2nc(C)cc(NC3CC3)n2)cc1 | 4.62 |
| COc1cc([N+](=O)[O-])ccc1NC(=O)c1cc(Cl)ccc1O | 35.6 |
| FC(F)(F)c1ccc2[nH]c(-c3cccc(-c4cccc(CN5CCN(c6ccncc6)CC5)c4)c3)nc2c1 | 11.5 |
| CC(C)(C)c1ccc(C(=O)Nc2cccc(Nc3c(C(=O)NCc4cccc(C(F)(F)F)c4)cnc4c(O)cccc34)c2)cc1 | 3.68 |
